11 compounds from PubChem BioAssay can be followed below.

SMILES strings stand for the structures. Inconclusive results are not listed. Activity calls are given as the source filed them.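 How the source made its calls, unless noted: active means viability increase at or above a cutoff of the median across tested compounds plus 3 SD (cut at about 8.5% in these data, passing the limit was not always enough); inconclusive means some gains above the cutoff, reason not given; inactive means the rest.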

For assay [1], the target named is Pantothenate synthetase (Mycobacterium tuberculosis (strain ATCC 25618 / H37Rv)) (UniProt P9WIL5). Briefly: Recombinant Mtb pantothenate synthetase (PanC) inhibitors, coupled enzyme, confirmatory (AID 375; call rule not given here;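 further: 0% = full reaction with vehicle and 100% = no enzyme background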). To be noted: coupled enzyme assay; at 10 µM, stronger effect = higher value.
Assay [2] can be described thus: reducers of endogenous Her2 protein level, primary screen, SKBR3 breast tumor cells, AlphaScreen, ATP viability (AID 461;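 active means Her2 level under about 52% in both replicate screens, with viability over 70% of control, limit read from the data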;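 on Her2 level: lower value means less Her2 protein in the cells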;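 on viability: percent of carrier control wells set as 100% viability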). To be noted: 18-24 h, measured here: SKBR3 viability, ATP luminescence, at 10 µM. (In general: Alpha assays give light when donor and acceptor beads are brought close together.)
The target of assay [3] is Receptor tyrosine-protein kinase erbB-2 (Homo sapiens) (UniProt P04626). The description is as above. To be noted: 18-24 h, at 10 µM, stronger effect = lower value.
Assay [4] in a line: SK-BR-3 cell growth inhibitors, pilot screen, 24 h, human (AID 572;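 active means viability at or below 10% of carrier control in both of two separate runs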;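 further: compound exposure lasted between 18 and 24 h rather than exactly 24 h; 100% = carrier-treated control wells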). The note with it: SK-BR-3 viability, CellTiter-Glo luminescence, at 10 µM, stronger effect = lower value.
The nature of assay [5]: HUVEC growth inhibition – cell-based, human, primary screen (AID 575;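 active means viability at or below 30% in both replicate assays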;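 further: 100% = median of untreated cell wells with 0.1% DMSO on each plate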). The note with it: HUVEC proliferation, CellTiter-Glo luminescence, 72 h; at 10 µM; stronger effect = lower value. A general note: Cellular ATP, detected with luciferase, serves as a proxy for viable cell number.
Assay [6] is described as follows: growth inhibitors of H69AR lung tumor, primary screen, human, duplicate replicates (AID 580;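 active means viability at or under a set limit in both replicates, limit being median viability minus 3 SD, cut at about 48% in these data, passing the limit was not always enough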;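 further: 100% = mean luminescence of untreated wells and 0% = no signal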). To be noted: H69AR lung tumor cells viability, ATP luminescence, 72 h; at 10 µM; stronger effect = lower value.
Assay [7] can be described thus: reversal of MRP1-mediated doxorubicin resistance, pilot screen, H69AR cells, doxorubicin co-treatment (AID 601;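 active means viability loss from added drug above about 55%, and viability with drug at most 40%, in both replicates, limit read from the data, passing the limit was not always enough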). To be noted: CellTiter-Glo, 72 h, at 10 µM; for differential viability (reversal): stronger effect = higher value.
A short description of assay [8]: 384-well plate pilot, post-Golgi transport modulator project, inhibition of yeast transport mutant growth (AID 636; in the data active means inhibition above about 31%). The note with it: absorbance 615 nm, about 18 h, stronger effect = higher value.
A short description of assay [9]: growth suppression of yeast trafficking mutant, preliminary HTS, modulators of trafficking downstream of Golgi apparatus project, 1536-format plate, OD 615 nm (AID 637; in the data active means inhibition above about 30%). To be noted: yeast transport mutant growth, absorbance 615 nm, 18 h; stronger effect = higher value.
Assay [10] can be described thus: OD615 S. cerevisiae growth inhibition, permissive medium, pilot counter-assay, permissive growth control for S. cerevisiae lifespan shortening project (AID 705;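 active means growth inhibition above 25% in both replicates, a cutoff set 3 SD above the mean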). To be noted: OD615, 24 h, at 10 µM, stronger effect = higher value.
Assay [11] is described as follows: Restrictive medium S. cerevisiae growth inhibition, OD615, pilot screen of yeast lifespan reduction project, restrictive growth control (AID 706;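 active means growth inhibition above a set limit, 3 SD over mean compound inhibition, in both replicates, cut at about 43% in these data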;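 further: modified DeaD lifespan yeast strain shifted to restrictive glucose medium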). To be noted: OD615, 48 h, at 10 µM, stronger effect = higher value.
The nature of assay [12]: viability gain of MRP-1-high H69AR cells under doxorubicin, pilot screen, MRP-1 activator project, CellTiter-Glo, duplicate (AID 807).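 Further: compound pretreatment 18-22 h then 72 h combined with doxorubicin; 0% = doxorubicin alone and 100% = vehicle without doxorubicin.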 To be noted: H69AR viability with doxorubicin, CellTiter-Glo luminescence; at 10 µM; stronger effect = higher value.
The nature of assay [13]: growth suppression of beta-catenin knockout HCT116, pilot screen, human colon tumor cells (AID 823;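 active means cell viability at or below a set limit in both duplicate runs, the limit being the all-compound median minus 4 SD, cut at about 23% in these data, passing the limit was not always enough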;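 further: 0% = wells killed by 20 µM Hyamine and 100% = untreated DMSO cell wells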). The note with it: CellTiter-Glo, 60 h, at 10 µM, stronger effect = lower value.
The nature of assay [14]: growth suppression of PTEN-deleted HCT116, pilot screen, cell-based, HCT116 clonal line, CellTiter-Glo (AID 824;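 active means viability at or below 27.92% in each of two runs, the all-compound median minus 4 SD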;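 further: 0% = 20 µM Hyamine control and 100% = vehicle cell control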). To be noted: 60 h, at 10 µM, stronger effect = lower value.
A short description of assay [15]: inhibitors of the yeast RAM network, pilot screen, dse1pr::URA3 reporter, 5-FOA selection (AID 869;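 active means inhibition over a set limit, the all-compound mean plus 3 SD, in both replicate runs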;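 further: 0% = DMSO wells with no growth and 100% = 10 µM 1-NA-PP1 with full growth; RAM network block rescues cells from 5-FOA so hits raise OD615 growth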). The note with it: S. cerevisiae dse1pr::URA3 5-FOA growth, OD615, 2 d, at 10 µM, stronger effect = higher value.
The nature of assay [16]: RAM signaling pathway blockade in yeast – S. cerevisiae, Pdr1DBD-CYC8 efflux-inhibited sensitized strain, primary screen (AID 1298;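 active means RAM network inhibition above 8.4% in each of two replicates, 3 SD over the compound average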;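 further: 0% = DMSO untreated cells without growth and 100% = 10 µM 1-NA-PP1 full growth; higher means more yeast growth rescued from 5-FOA killing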). The note with it: S. cerevisiae cbk1-as DSE1-URA3 strain, 5-FOA growth OD615, 2 d; at 50 µM; stronger effect = higher value.
The mark [17] stands for this setting: H69AR cells + 2 uM doxorubicin, measured here: viability with 2 uM doxorubicin, stronger effect = lower value.
The mark [18] stands for this setting: H69AR cells, compound alone cytotoxicity.

Sequence of Receptor tyrosine-protein kinase erbB-2 (Homo sapiens) (P04626 whole entry, looked up): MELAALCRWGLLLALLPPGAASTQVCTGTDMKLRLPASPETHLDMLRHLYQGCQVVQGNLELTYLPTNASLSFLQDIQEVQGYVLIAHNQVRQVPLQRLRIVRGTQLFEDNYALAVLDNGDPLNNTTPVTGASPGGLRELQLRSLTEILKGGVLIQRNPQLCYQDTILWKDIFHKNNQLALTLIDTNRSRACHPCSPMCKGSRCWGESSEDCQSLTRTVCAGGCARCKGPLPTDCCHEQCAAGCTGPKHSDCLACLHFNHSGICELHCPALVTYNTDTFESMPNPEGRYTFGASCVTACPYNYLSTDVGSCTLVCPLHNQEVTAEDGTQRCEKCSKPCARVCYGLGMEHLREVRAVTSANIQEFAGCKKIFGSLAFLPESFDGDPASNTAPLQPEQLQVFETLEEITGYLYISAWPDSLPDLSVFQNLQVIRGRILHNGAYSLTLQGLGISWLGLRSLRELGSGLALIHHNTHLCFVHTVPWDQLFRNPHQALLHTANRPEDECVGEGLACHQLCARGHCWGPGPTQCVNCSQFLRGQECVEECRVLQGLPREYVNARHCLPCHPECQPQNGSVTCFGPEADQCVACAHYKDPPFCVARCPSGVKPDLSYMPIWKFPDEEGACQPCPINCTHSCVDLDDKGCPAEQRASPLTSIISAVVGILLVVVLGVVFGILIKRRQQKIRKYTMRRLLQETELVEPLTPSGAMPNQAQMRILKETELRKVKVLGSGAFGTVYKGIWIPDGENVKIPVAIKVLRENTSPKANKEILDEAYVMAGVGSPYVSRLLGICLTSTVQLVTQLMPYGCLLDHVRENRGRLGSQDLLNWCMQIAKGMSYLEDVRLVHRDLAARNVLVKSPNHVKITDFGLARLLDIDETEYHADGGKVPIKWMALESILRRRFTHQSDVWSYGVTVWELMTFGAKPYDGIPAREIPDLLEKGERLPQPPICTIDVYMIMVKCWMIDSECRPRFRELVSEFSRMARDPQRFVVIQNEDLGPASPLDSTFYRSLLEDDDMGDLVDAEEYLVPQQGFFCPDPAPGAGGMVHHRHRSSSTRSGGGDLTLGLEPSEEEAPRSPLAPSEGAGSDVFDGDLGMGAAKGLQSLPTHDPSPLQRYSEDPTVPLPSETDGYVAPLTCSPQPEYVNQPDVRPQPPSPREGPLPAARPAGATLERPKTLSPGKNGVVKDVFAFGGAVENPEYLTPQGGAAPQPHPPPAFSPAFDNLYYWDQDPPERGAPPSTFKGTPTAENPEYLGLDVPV
Sequence of Pantothenate synthetase (Mycobacterium tuberculosis (strain ATCC 25618 / H37Rv)) (P9WIL5 whole entry, looked up): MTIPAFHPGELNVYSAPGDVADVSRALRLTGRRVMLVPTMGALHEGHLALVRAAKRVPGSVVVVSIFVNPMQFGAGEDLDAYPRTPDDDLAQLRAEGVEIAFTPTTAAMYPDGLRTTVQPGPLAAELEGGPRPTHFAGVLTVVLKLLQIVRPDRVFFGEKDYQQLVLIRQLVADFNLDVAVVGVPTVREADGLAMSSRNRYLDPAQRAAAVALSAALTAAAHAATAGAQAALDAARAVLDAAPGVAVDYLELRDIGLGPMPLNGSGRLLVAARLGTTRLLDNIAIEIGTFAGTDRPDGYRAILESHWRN

For orientation: inhibition means the change of the read-out against control, counted positive when it falls. Usually viability stands for a read-out of living cells in per cent, often relative to untreated cells. As for `c1ccc(C2NCc3ccccc3-n3cccc32)cc1` (stereo not given), the inhibition in [1] was 0% (inactive); in assay [8], -4.53% (inactive); in [9], 1.67% (inactive); in assay [15], 2.53% (inactive). Besides, the viability was 86% in assay [2]; 86% (inactive) in assay [4]; 104% (inactive) in assay [5]; 84.2% (inactive) in [6]; 78.4% in [7] (setting [17]); 84.2% in assay [7] (setting [18]). The viability in [13] is 68.2% (inactive); in assay [14] it was 78.5% (inactive). In assay [3], the Her2 level was 93.5% (inactive). The differential viability (reversal) in assay [7] (H69AR cells + 2 uM doxorubicin) is 5.83% (inactive). Moreover, the values for the growth inhibition in [10] and in assay [11] were -19% (inactive) and -22.7% (inactive), respectively. For the same compound, the viability increase in assay [12] was -3.44% (inactive). Besides, in [16], the RAM network inhibition is 2.46% (inactive).
For `COc1ccccc1N=Cc1c(O)n(C)c(=O)n(C)c1=O`, the growth inhibition was -6.69% (inactive) in assay [10] and 1.98% (inactive) in assay [11]. Moreover, the viability increase in assay [12] was 0.23% (inactive). Moreover, the figures for the viability in assay [13] and in assay [14] were 87.1% (inactive) and 99.6% (inactive), respectively. For the same compound, in [15], the inhibition was -0.295% (inactive). In addition, the RAM network inhibition in [16] was 2.71% (inactive).
For the compound `CCCCn1c(C)c(C(=O)OCC)c2c(CN3CCOCC3)c(O)ccc21`, the inhibition in assay [1] was 2% (inactive); in assay [8], -4.34% (inactive); in assay [9], 4.33% (inactive); in assay [15] it was -0.155% (inactive). Further, the viability in assay [2] was 110%; in assay [4], 110% (inactive); in [5] it was 58.5% (inactive); in assay [6], 73.3% (inactive); in assay [7] (setting [17]) it was 79.4%; in [7] (setting [18]), 73.3%. The viability is 68.3% (inactive) in assay [13] and 72.6% (inactive) in assay [14]. In addition, the Her2 level in assay [3] is 92.5% (inactive). Also, the differential viability (reversal) in assay [7] (H69AR cells + 2 uM doxorubicin) is -6.07% (inactive). Besides, the growth inhibition in assay [10] is -15.6% (inactive); in assay [11] it was -9.74% (inactive). Also, in assay [12], the viability increase was -6.39% (inactive). In addition, in [16], the RAM network inhibition is 2.5% (inactive).
On to `CCCC(C)C1C(C#N)=C(N)Oc2c1c(=O)oc1ccccc21` (stereo not given), for which the inhibition in [1] is 4% (inactive); in [8] it was -2.21% (inactive); in [9], -0.33% (inactive); in [15] it was 3.74% (inactive). The viability is 116% in assay [2]; 116% (inactive) in [4]; 66.8% (inactive) in [5]; 67.7% (inactive) in assay [6]; 79.2% in assay [7] (setting [17]); 67.7% in assay [7] (setting [18]). In addition, the viability in assay [13] is 91.6% (inactive); in [14] it was 97% (inactive). In addition, the Her2 level in assay [3] was 106% (inactive). The differential viability (reversal) in [7] (H69AR cells + 2 uM doxorubicin) was -11.5% (inactive). Also, the growth inhibition in assay [10] is -16.8% (inactive); in assay [11] it was -20.1% (inactive). Also, in [12], the viability increase is -5.21% (inactive). In assay [16], the RAM network inhibition was 8.16% (inactive).
`Cc1nc2ccccc2c(=O)n1-c1ccc(F)cc1`: the inhibition in assay [1] is 0% (inactive); in assay [8], -5.32% (inactive); in [9] it was 1.5% (inactive); in assay [15], 1.44% (inactive). The viability was 104% in [2]; 104% (inactive) in assay [4]; 93.6% (inactive) in [5]; 96.1% (inactive) in [6]; 84.6% in [7] (setting [17]); 96.1% in assay [7] (setting [18]). The viability is 97.7% (inactive) in [13] and 100% (inactive) in assay [14]. Besides, the Her2 level in assay [3] is 90% (inactive). In addition, in assay [7] (H69AR cells + 2 uM doxorubicin), the differential viability (reversal) was 11.5% (inactive). Moreover, the growth inhibition in assay [10] is -2.1% (inactive); in [11] it was 4.13% (inactive). Besides, the viability increase in assay [12] was -0.87% (inactive). Also, the RAM network inhibition in assay [16] was 1.29% (inactive).
Take `CC(CO)(CO)N=Cc1c(O)n(-c2cccc3ccccc23)c(=O)[nH]c1=O`: the growth inhibition in [10] was -9.27% (inactive); in assay [11] it was -18.2% (inactive). For the same compound, the viability increase in assay [12] was -1.01% (inactive). The viability in assay [13] was 95.8% (inactive); in assay [14] it was 99% (inactive). The inhibition in assay [15] is 0.52% (inactive). The RAM network inhibition in assay [16] is 4.06% (inactive).
Consider `Nc1ccc(S(=O)(=O)N2CC3CC(C2)c2cccc(=O)n2C3)cc1` (stereo not given), for which the growth inhibition in assay [10] is 1.94% (inactive); in assay [11] it was 1.35% (inactive). The viability increase in assay [12] is 0.35% (inactive). Moreover, the results for the viability in assay [13] and in [14] were 101% (inactive) and 100% (inactive), respectively. In addition, the inhibition in assay [15] was 0.13% (inactive). Besides, the RAM network inhibition in assay [16] was 0.37% (inactive).
For the compound `Cc1cc(OC(=O)c2ccco2)c2c3c(c(=O)oc2c1)CCC3`, the growth inhibition in assay [10] is 2.81% (inactive); in assay [11], -1.05% (inactive). Further, in assay [12], the viability increase is -1.26% (inactive). Besides, the viability in assay [13] is 94.3% (inactive); in [14], 85.2% (inactive). Further, in [16], the RAM network inhibition was 4.5% (inactive).
As to `CC(=O)Nc1ccc(OC(=O)c2ccccc2N)cc1`, the inhibition in assay [1] is 0% (inactive); in assay [8] it was -0.13% (inactive); in assay [9], -9.5% (inactive); in [15], 1.02% (inactive). Besides, the viability in assay [2] is 100%; in assay [4] it was 100% (inactive); in assay [5], 93.5% (inactive); in assay [6] it was 99.3% (inactive); in assay [7] (setting [17]), 90.1%; in assay [7] (setting [18]) it was 99.3%. Further, the viability is 107% (inactive) in [13] and 102% (inactive) in assay [14]. Besides, the Her2 level in assay [3] was 118% (inactive). Besides, in assay [7] (H69AR cells + 2 uM doxorubicin), the differential viability (reversal) is 9.29% (inactive). Also, the growth inhibition in assay [10] was -7.19% (inactive); in assay [11] it was -9.05% (inactive). Further, in assay [12], the viability increase is 1.42% (inactive). Also, the RAM network inhibition in assay [16] was 0.27% (inactive).
Regarding `CC12CN3CC(C)(CN(C1)P3(=O)Oc1ccccc1)C2=O` (stereo not given), the growth inhibition in assay [10] is -3.04% (inactive); in assay [11], -8.29% (inactive). In [12], the viability increase is -0.06% (inactive). Besides, the viability was 101% (inactive) in [13] and 97.9% (inactive) in [14]. Moreover, the inhibition in assay [15] was 2.22% (inactive). Further, the RAM network inhibition in assay [16] was 3.62% (inactive).
Consider `O=C(C(Cc1ccccc1)NS(=O)(=O)c1ccc(F)cc1)N1CCC2(CC1)OCCO2` (stereo not given), for which the inhibition in assay [1] was 0% (inactive); in [8], -0.13% (inactive); in assay [9], -0.16% (inactive); in [15] it was -0.725% (inactive). Moreover, the viability in assay [4] was 95% (inactive); in [5] it was 94.2% (inactive); in assay [6], 79% (inactive); in [7] (setting [17]), 63.4%; in [7] (setting [18]) it was 79%; in assay [13], 95.4% (inactive). Also, the viability in [14] is 93.5% (inactive). Also, the differential viability (reversal) in assay [7] (H69AR cells + 2 uM doxorubicin) is 15.6% (inactive). The figures for the growth inhibition in assay [10] and in assay [11] were -6.55% (inactive) and -17.2% (inactive), respectively. In [12], the viability increase is -3.5% (inactive). The RAM network inhibition in assay [16] was 0.31% (inactive).
